Compounds with a hit are over-represented: about 1.8% of the library has one in this group of screens.
A3G deaminase = blocks human APOBEC3G single-stranded DNA deamination; recombinant A3G, ssDNA deamination FAM/TAMRA fluorescence; AID 493012; 330,000 tested, 0.28% active; inhibition, % at 20 µM;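 active = inhibition of at least 40% at 20 µM, with no more than 30% in the related APOBEC3A deaminase screen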
beta cell repl = MIN6 beta-cell proliferation induction; 330,000 tested, 0.29% active; AID 2380; proliferation, % at 10 µM; MIN6 cells proliferation, ATPlite luminescence, 48 h; cells starved in 0.2% serum; 100% = growth in 10% serum;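 active = compounds whose signal lies at least 3.5 SD above the mean of all wells on their plate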
A3A deaminase = human APOBEC3A DNA deaminase inhibition | P31941 | recombinant A3A, FAM/TAMRA ssDNA deamination fluorescence | 330,000 tested, 0.41% active | inhibition, % at 20 µM;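 active = at least 40% inhibition at 20 µM here, with at most 30% in a related deaminase screen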
NRP1-CendR mod = alters CendR peptide binding to human NRP-1 | inhibition, % at 25 µM | O14786 | FAM-RPARPAR peptide binding to NRP-1, fluorescence polarization | AID 602438 | 360,000 tested, 0.85% active;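 active = inhibition or corrected inhibition above about 18%, plus a signal ratio from 0.5 to 1.5, limit read from the data, passing the limit was not always enough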
VLA-4 inh = inhibition in a human VLA-4 binding assay; P13612; VLA-4 expressing cells, ligand binding flow cytometry; inhibition, % (about 7 µM as worked out from the volumes in the protocol); 330,000 tested, 0.2% active; AID 2557; in the data active = inhibition above about 50%
Large screens that a line does not name were inactive.

C[C@@H](NC(=O)c1nc[nH]c1C(=O)N[C@@H](Cc1ccccc1)C(=O)OCc1ccccc1)c1ccccc1	none
Cc1cccc(N2CCN(S(=O)(=O)c3ccc(Cl)nc3)CC2C)c1 (centres undefined)	NRP1-CendR mod 27
CCC(C)c1ccccc1N1CC(C(=O)N2CCN(S(=O)(=O)c3cccc([N+](=O)[O-])c3)CC2)CC1=O (centres undefined)	none (no result: VLA-4 inh)
COC(=O)[C@]1(C)N[C@H](CN(C)C(C)=O)[C@@H]2C(=O)N(Cc3ccccc3)C(=O)[C@@H]21	none
Cc1ccc2c(c1)C(=O)C(=O)N2CC(=O)OC(C)C	NRP1-CendR mod 27
OC(CCc1ccncc1)c1ccccc1 (centres undefined)	none
O=C(N1CCOCC1)C12CCC3CC(CC(C3)C1)C2	none
COCCN(C(=O)CNC(=O)c1cccs1)C(C(=O)NC1CCCC1)c1cccs1 (centres undefined)	NRP1-CendR mod 19
COCCNC(=O)C(=O)Nc1cccc(Br)c1	NRP1-CendR mod 28.6
O=C(Nc1ccc(OC(F)(F)F)cc1)C1CCCCN1S(=O)(=O)c1ccccc1 (centres undefined)	none (no result: VLA-4 inh)
COC(=O)COc1ccc2cc(-c3ccc(OC)cc3)c(=O)oc2c1	NRP1-CendR mod 20
Cc1ccc(OCCNc2ccc(S(=O)(=O)N3CCCC3)cn2)cc1	none (no result: VLA-4 inh)
CN(C(=O)COC(=O)c1cnc(Cl)c(Cl)c1)C1CCCCC1	NRP1-CendR mod 24
CN(C)c1ccc(C(C(=O)NCC2CCCO2)N(Cc2ccccc2)C(=O)c2snc(C(N)=O)c2N)cc1 (centres undefined)	beta cell repl 8.8
Cc1ccc2c(C)c(C(=O)Nc3ccc(S(N)(=O)=O)cc3)oc2c1C	NRP1-CendR mod 40
NC(=O)C1CCN(c2nc(-c3ccc4occc(=O)c4c3)cs2)CC1	NRP1-CendR mod 25
Cc1ccc(NC(=O)COc2ccc3c(c2)OCO3)c(C)c1	NRP1-CendR mod 15.9
NC(=O)NC(CC(=O)Nc1cccnc1)c1cccc(Br)c1 (centres undefined)	none
CCn1cc(C(=O)N2CCN(c3ccccn3)CC2)c2cc(OC)c(OC)cc2c1=O	none (no result: A3G deaminase, beta cell repl, A3A deaminase)
CCCCN(CC)C(=S)Nc1ccc2nc(N3CCN(C)CC3)cc(C)c2c1	none
COc1ccc(NC(=O)C[C@H]2C(=O)N(c3ccccc3)C[C@@H]2CSC)cc1	none (no result: A3G deaminase, beta cell repl, A3A deaminase, VLA-4 inh)
COc1ccc2c(c1)c1nc3ccccc3nc1n2Cc1ccc(OC(C)C)c(OC)c1	none
Cc1ccccc1OCC1Cc2c(nc(N)c(C#N)c2N)O1 (centres undefined)	NRP1-CendR mod 52.6
O=C(C[n+]1cccc(C(=O)Nc2ccccc2)c1)c1ccccc1	none (no result: A3G deaminase, beta cell repl, A3A deaminase, VLA-4 inh)
CCOc1ccc(Nc2ccc(N)c(S(=O)(=O)O)c2)cc1	NRP1-CendR mod 40 (no result: A3G deaminase, beta cell repl, A3A deaminase, VLA-4 inh)
COc1ccc(NC(=O)CSc2ccc(NC(C)=O)cc2)cc1S(=O)(=O)N1CCCCC1	none
O=C(CCN1CCN(C(c2ccccc2)c2ccccc2)CC1)N/N=C/c1ccc(O)cc1	none
CSc1cnc2c(=O)[nH]c(=O)n(C)c2n1	NRP1-CendR mod 27
NC(=O)c1c(/N=C/c2cccnc2)sc2c1CCCC2	none
CC(C)(C)N(NC(=O)Nc1ccc(Cl)cc1)C(=O)c1ccccc1	NRP1-CendR mod 29
CCc1ccc(OC(=O)CN2C(=O)c3ccccc3C2=O)cc1	NRP1-CendR mod 26
CCNc1cc2oc(=O)c(CN3CCOCC3)c(C)c2cc1C	NRP1-CendR mod 25
O=C1COc2ccc(C(=O)COC(=O)COc3ccccc3[N+](=O)[O-])cc2N1	NRP1-CendR mod 25
COc1ccc(-c2nc3c4ccccc4ccn3c2CN2CCOCC2)cc1OC	none
COc1cc(CN2CCN(C(=O)c3cccc4ccccc34)CC2)cc(OC)c1O	none
COC(=O)c1ccc(Cn2nnc3c(=O)[nH]c(C4CCCN(S(=O)(=O)c5cccc(Cl)c5)C4)nc32)cc1 (centres undefined)	NRP1-CendR mod 27
CCO[C@@H]1OC(C(=O)NCc2ccccc2)=C[C@H](c2ccccc2)[C@H]1CCCO	none
Cc1ccc(O)c(-c2cc(C(=O)Nc3ccc(S(=O)(=O)N4CC(C)OC(C)C4)cc3)[nH]n2)c1 (centres undefined)	none
COc1ccc(S(=O)(=O)Nc2ccccc2C(=O)NC2CC2)cc1NC(C)=O	NRP1-CendR mod 28
Cc1cccc(-c2cc(C(=O)Nc3ccc4c(c3)OCCO4)c3ccccc3n2)c1	none
Cc1ccc(C2(c3noc(CN(C)Cc4cnn(C)c4)n3)CCCC2)cc1	NRP1-CendR mod 34

Source: PubChem (several laboratories)
